Data on 40 compounds can be found in PubChem BioAssay.

The structures appear in SMILES notation. Where “and” joins values, the source holds several entries; their conditions need not be identical. Equal entries are not always repeated. A number with no mark means an inactive call. No rule for the calls is given here.

The test system of the experiment is Aerobactin synthetase IucA (Klebsiella pneumoniae hvKP1). In words: Biochemical IucA enzyme inhibition primary screen of the Spectrum library (AID 1346200).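 Also: 100% = wells without compound and 0% = wells lacking enzyme.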 The settings on record: malachite green pyrophosphate, A620, at 8 µM, hits give low values.
For `CC(C)(C)NCC(O)COc1cccc2c1CCCC2=O` (stereo not given), the activity remaining is 91.1%. For the compound `CC[C@H]1CN2CCc3cc(OC)c(OC)cc3C2C[C@@H]1CC1NCCc2cc(OC)c(OC)cc21` (stereo not given in full), the activity remaining was 118%. On to `O=C(Oc1cc(OC(=O)c2ccccc2)c2c(c1)O[C@H](c1ccc(OC(=O)c3ccccc3)c(OC(=O)c3ccccc3)c1)[C@@H](OC(=O)c1ccccc1)C2)c1ccccc1`, for which the activity remaining was 106%. As for `CC(C)=CC1C(CO)C1(C)C` (stereo not given), the figure is 86.3%. `CC(C)C(C)/C=C/C(C)C1CCC2C3=CC=C4CC(O)CCC4(C)C3CCC21C` (stereo not given): the activity remaining was 111%. As for `COC(=O)Nc1nc2ccc(C(=O)c3ccccc3)cc2[nH]1`, the figure is 104%.

Take `O=c1cc(-c2ccccc2)oc2c(O)c(O)ccc12`: the activity remaining is 92.5%. As for `C=C1c2c(Cl)ccc(O)c2C(O)=C2C(=O)[C@]3(O)C(O)=C(C(N)=O)C(=O)[C@@H](N(C)C)[C@@H]3[C@@H](O)[C@H]12`, the activity remaining was 109%. As for `CC1(C)CC2C1CCC1(C)OC2(C)CCC1O` (stereo not given), the figure is 120%; as for `CN1C2CC[C@@H]1CC(OC(=O)[C@H](CO)c1ccccc1)C2` (stereo not given in full), 102%. For `Cc1nc(N)cc(C[n+]2csc(CCO)c2C)n1`, the activity remaining is 83.3%. As for `O=C(CCBr)N1CCN(C(=O)CCBr)CC1`, the figure is 107%. For `COc1cc(OC)c2c(c1Cl)OC1(C2=O)C(O)=CC(=O)CC1C` (stereo not given) the value was 107%; for `C[C@]12CCC(=O)C=C1CCC1C2C(=O)C[C@@]2(C)C1CC[C@]2(O)C(=O)CO` (stereo not given in full), 111%; for `Nc1ccc(S(N)(=O)=O)cc1`, 116%. For `CC(CCC(=O)O)[C@H]1CCC2C3CC[C@@H]4CCCC[C@]4(C)C3CC[C@@]21C` (stereo not given in full) the value was 108%. Take `O=c1cc(-c2ccc(O)cc2)oc2cc(O[C@@H]3O[C@H](CO)[C@@H](O)[C@H](O)[C@H]3O[C@@H]3OC[C@](O)(CO)[C@H]3O)cc(O)c12`: the activity remaining is 103%. Consider `Cc1ncc([N+](=O)[O-])n1CC(C)O` (stereo not given), for which the activity remaining was 112%.

For the compound `CC(=O)OC1CCC23CC1(C)CCC2C(C)(C)CC3OC(C)=O` (stereo not given), the activity remaining is 105%. With `COC1=C(O)C(=O)c2c(cc3oc(C(C)=O)c(O)c3c2O)C1=O`, the activity remaining is 108%. For the compound `CC(=O)Oc1ccc2c(c1)CCC1C2CC[C@@]2(C)C1CC[C@@H]2OC(C)=O` (stereo not given in full), the activity remaining is 120%. For `CN(C)CC/C=C1/c2ccccc2COc2ccccc21` the value was 99.3%; for `COc1cccc2c1CCC1=CC(=O)CC[C@@]12C`, 111%; for `O=C(/C=C/c1ccccc1)c1ccc(O[C@@H]2O[C@H](CO)[C@@H](O)[C@H](O)[C@H]2O)cc1O`, 116%. For `COc1cc(O)c(C(=O)/C=C/c2ccc(O)c(OC)c2)c(OC)c1` the value was 77.4%; for `CC(C)=CCCC1(C)C=Cc2c(O)c3c(c(CC=C(C)C)c2O1)OC12C(=CC4CC1C(C)(C)OC2(C/C=C(\C)C(N)=O)C4=O)C3=O` (stereo not given), 99.6%. As for `COc1cc(O)c2c(=O)c(O)c(-c3ccc(O)c(O)c3)oc2c1`, the figure is 103%. `O=C(O)CCNC(=O)c1ccccc1`: the activity remaining is 103%. For `COC(=O)C[C@H]1C2(C)CC34OC5(C)O[C@@]6([C@H](OC(C)=O)C(OC(C)=O)[C@]7(C)C(/C(=C(/O)C(C)C)C(=O)O[C@H]7c7ccoc7)[C@@]6(O5)[C@H](OC(C)=O)[C@@]3(O)C2OC(=O)C(C)C)[C@]14C` (stereo not given in full) the value was 104%; for `OC1C(O)C(O)C(O)C(O)C1O` (stereo not given), 103%; for `COc1cc2c(cc1OC)C1Cc3ccc(OC)c(OC)c3CN1CC2` (stereo not given), 118%. On to `CO[C@H]1/C=C/O[C@@]2(C)Oc3c(C)c(O)c4c(O)c(c(C=NN5CCN(C)CC5)c(O)c4c3C2=O)NC(=O)/C(C)=C\C=C\C(C)[C@H](O)[C@@H](C)[C@@H](O)[C@@H](C)[C@@H](OC(C)=O)[C@@H]1C` (stereo not given in full), for which the activity remaining is 98.4%. As to `O=C(/C=C/c1ccccc1)c1ccc(O)cc1O`, the activity remaining is 96.4%. For `CN(C)/N=N/c1nc[nH]c1C(N)=O` the value was 107%; for `C[C@@H]1CC[C@@]2(OC1)OC1CC3C4CC=C5C[C@@H](O)CC[C@]5(C)C4CC[C@]3(C)C1[C@@H]2C` (stereo not given in full), 104%; for `CN(C)CCC(c1ccc(Br)cc1)c1ccccn1` (stereo not given), 123% and 96.1%. In the case of `COC(=O)C[C@H]1C(C)(C)C2(O)OC34CC2C(=O)[C@]1(C)C3CC[C@]1(C)C4=CC(=O)O[C@H]1c1ccoc1` (stereo not given in full), the activity remaining is 105%. As for `COC1CC2CCC(C)C(O)(O2)C(=O)C(=O)N2CCCCC2C(=O)OC(C(C)CC2CCC(O)C(OC)C2)CC(=O)C(C)/C=C(\C)C(O)C(OC)C(=O)C(C)CC(C)/C=C/C=C/C=C/1C` (stereo not given), the figure is 107%. As for `Cc1cc(C)cc(OCC2CNC(=O)O2)c1` (stereo not given), the figure is 113%; as for `C=C1c2cccc(O)c2C(O)=C2C(=O)[C@]3(O)C(O)=C(C(N)=O)C(=O)[C@@H](N(C)C)[C@@H]3[C@@H](O)[C@H]12`, 111%.
